Reference: PubChem BioAssay (EPA / NIEHS)
Results filed as inconclusive are left out. Activity calls are given as the source filed them. The calls were made as follows: active = hit-call score of the fitted dose curve at least 0.9, where 1 is the maximum; inconclusive = response in the unintended direction; inactive = score below 0.9.

Target: human Colony Stimulating Factor 1 Receptor (CSF1R), CSF1R (gene 1436) (UniProt P07333)
Assay: NVS_ENZ_hCSF1R: NovaScreen (NVS) Enzymatic Assay for human Colony Stimulating Factor 1 Receptor (CSF1R) (AID 2283150)
Procedure, shortened: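 Compounds screened in duplicate at 25 uM, then concentration-response (top 50 uM) for those passing threshold such as 30% inhibition; recombinant CSF1R activity measured 1 h post-dosing via fluorescent substrate/product mobility-shift separation, loss of signal versus DMSO.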

human Colony Stimulating Factor 1 Receptor (CSF1R), CSF1R (gene 1436), sequence (P07333 whole entry, looked up): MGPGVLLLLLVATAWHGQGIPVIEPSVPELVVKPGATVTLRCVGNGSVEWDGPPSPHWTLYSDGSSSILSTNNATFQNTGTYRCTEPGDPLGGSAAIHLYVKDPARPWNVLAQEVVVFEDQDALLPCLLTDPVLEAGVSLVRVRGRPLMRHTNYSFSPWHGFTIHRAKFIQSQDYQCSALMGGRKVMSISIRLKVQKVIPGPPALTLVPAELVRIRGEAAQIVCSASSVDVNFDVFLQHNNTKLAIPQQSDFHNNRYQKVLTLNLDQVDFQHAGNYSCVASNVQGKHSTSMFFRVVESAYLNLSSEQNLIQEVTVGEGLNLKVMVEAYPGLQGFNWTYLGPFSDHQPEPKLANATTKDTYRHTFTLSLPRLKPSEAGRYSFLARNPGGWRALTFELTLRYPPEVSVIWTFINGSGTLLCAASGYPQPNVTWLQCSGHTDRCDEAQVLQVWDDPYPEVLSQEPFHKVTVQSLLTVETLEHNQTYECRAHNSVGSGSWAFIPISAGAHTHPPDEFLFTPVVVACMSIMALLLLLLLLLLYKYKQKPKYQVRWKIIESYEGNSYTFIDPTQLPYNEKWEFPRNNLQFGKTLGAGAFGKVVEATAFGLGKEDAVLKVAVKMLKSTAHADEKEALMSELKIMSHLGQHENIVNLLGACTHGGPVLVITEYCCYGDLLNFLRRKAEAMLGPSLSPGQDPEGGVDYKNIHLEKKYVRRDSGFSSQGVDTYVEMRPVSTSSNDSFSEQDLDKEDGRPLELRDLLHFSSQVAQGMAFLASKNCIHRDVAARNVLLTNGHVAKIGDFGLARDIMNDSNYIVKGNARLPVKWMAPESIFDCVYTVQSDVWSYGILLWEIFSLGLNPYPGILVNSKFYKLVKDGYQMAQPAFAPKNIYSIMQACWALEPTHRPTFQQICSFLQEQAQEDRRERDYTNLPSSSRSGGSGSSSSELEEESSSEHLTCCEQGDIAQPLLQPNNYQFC

| Compound | outcome | AC50 |
| --- | --- | --- |
| CCCC(=O)OCCC(C)C | inactive |  |
| COc1cc(C(=O)NC2CCN(C)CC2)ccc1Nc1ncc2c(n1)N(C1CCCC1)CC(F)(F)C(=O)N2C |  | 11.2 µM (active) |
| c1ccc2ccccc2c1 | inactive |  |
| Cc1oc2c(NC(=O)c3c(Cl)cccc3Cl)cccc2c1C(C)(C)O | inactive |  |
| CCN(Cc1cccc(S(=O)(=O)O)c1)c1ccc(C(=C2C=CC(=[N+](CC)Cc3cccc(S(=O)(=O)O)c3)C=C2)c2ccccc2S(=O)(=O)[O-])cc1 |  | 2.94 µM (active) |
| CC/C(=C(/CC)c1ccc(O)cc1)c1ccc(O)cc1 | inactive |  |
| O=C(O)Cc1cc(I)c(Oc2ccc(O)c(I)c2)c(I)c1 | inactive |  |
| C[C@]12CC[C@@H]3c4ccc(O)cc4CC[C@H]3[C@@H]1CC[C@H]2O | inactive |  |
| CC(C)(C)c1csc(-c2cc3cc(OCc4ccccc4CC(=O)O)ccc3o2)n1 | inactive |  |
